# Test results taken from PubChem BioAssay (EPA / NIEHS).
# Results filed as inconclusive are left out. The source made the active and inactive calls. The calls were made as follows: active = hit-call score of the fitted dose curve at least 0.9, where 1 is the maximum; inconclusive = response in the unintended direction; inactive = score below 0.9.
# How the values were obtained:
# [1] = target: human Peroxisome Proliferator-activated Receptor alpha (PPARa), PPARA (gene 5465) (UniProt Q07869); assay: ATG_PPARa_TRANS: Attagene TRANS-FACTORIAL HepG2 Assay for human Peroxisome Proliferator-activated Receptor alpha (PPARa) (AID 2283001)
# Chain of human Peroxisome Proliferator-activated Receptor alpha (PPARa), PPARA (gene 5465) (Q07869 whole entry, looked up): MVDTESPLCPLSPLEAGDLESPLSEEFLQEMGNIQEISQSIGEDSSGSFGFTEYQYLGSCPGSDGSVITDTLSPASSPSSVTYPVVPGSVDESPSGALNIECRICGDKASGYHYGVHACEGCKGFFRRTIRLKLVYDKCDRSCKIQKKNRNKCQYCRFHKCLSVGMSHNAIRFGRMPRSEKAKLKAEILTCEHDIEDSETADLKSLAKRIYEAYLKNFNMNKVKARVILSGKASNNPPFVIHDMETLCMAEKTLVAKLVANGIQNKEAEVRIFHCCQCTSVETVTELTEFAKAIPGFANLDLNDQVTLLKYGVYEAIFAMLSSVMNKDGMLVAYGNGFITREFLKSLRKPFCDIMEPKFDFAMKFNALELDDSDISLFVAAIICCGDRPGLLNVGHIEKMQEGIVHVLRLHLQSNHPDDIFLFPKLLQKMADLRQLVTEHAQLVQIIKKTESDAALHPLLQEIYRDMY
# Procedure, shortened: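 HepG2, transient MRTU transfection, 24 h treatment. RT-PCR → FAM labelling → capillary electrophoresis. Fit vs DMSO, positive direction.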
# [2] = target: human Peroxisome Proliferator-activated Receptor delta (PPARd), PPARD (gene 5467) (UniProt Q03181); assay: ATG_PPARd_TRANS: Attagene TRANS-FACTORIAL HepG2 Assay for human Peroxisome Proliferator-activated Receptor delta (PPARd) (AID 2283002)
# Chain of human Peroxisome Proliferator-activated Receptor delta (PPARd), PPARD (gene 5467) (Q03181 whole entry, looked up, the tested form may be a part): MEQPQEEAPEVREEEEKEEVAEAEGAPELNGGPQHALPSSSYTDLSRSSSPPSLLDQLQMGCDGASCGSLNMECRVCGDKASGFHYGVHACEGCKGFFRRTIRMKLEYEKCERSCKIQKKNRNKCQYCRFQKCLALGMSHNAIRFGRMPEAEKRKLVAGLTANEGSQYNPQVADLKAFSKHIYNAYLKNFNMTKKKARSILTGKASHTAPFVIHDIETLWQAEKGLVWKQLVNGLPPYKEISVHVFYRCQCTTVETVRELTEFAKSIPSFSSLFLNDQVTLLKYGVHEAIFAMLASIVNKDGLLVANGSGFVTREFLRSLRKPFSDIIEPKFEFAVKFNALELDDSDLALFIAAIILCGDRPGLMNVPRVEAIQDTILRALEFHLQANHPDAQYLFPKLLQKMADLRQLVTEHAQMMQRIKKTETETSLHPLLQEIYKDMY
# Procedure, shortened: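 Fluorescence from capillary electrophoresis of labelled RT-PCR reporter fragments gives the signal; DMSO sets baseline. Cells: HepG2 transiently carrying GAL4-UAS reporter units plus chimeric nuclear receptor-Gal4 proteins, exposed to chemicals for 24 h.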
# [3] = target: Peroxisome proliferator-activated receptor gamma (Homo sapiens) (UniProt P37231); assay: ATG_PPARg_TRANS: Attagene TRANS-FACTORIAL HepG2 Assay for human Peroxisome Proliferator-activated Receptor-gamma (PPARg) (AID 2283007)
# Chain of Peroxisome proliferator-activated receptor gamma (Homo sapiens) (P37231 whole entry, looked up): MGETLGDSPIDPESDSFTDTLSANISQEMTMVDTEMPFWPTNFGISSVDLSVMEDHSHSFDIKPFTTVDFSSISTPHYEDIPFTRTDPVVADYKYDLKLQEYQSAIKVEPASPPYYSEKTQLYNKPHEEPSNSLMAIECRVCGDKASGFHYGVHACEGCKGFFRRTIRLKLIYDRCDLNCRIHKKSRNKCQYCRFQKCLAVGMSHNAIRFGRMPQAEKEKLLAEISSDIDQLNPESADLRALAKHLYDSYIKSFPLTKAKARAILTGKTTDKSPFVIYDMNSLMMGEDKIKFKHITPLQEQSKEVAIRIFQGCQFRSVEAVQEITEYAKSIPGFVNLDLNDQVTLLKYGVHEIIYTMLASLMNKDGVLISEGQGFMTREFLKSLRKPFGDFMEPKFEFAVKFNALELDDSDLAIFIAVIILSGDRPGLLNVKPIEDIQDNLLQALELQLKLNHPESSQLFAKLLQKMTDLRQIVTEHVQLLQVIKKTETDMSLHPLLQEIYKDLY
# Procedure, shortened: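 Multiplexed reporter transcription units in HepG2, 24 h dosing, reporter transcripts quantified by fluorescent RT-PCR and capillary electrophoresis. Increase over DMSO scored.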
# [4] = target: Nuclear receptor subfamily 1 group I member 2 (Homo sapiens) (UniProt O75469); assay: ATG_PXR_TRANS: Attagene TRANS-FACTORIAL HepG2 Assay for human Pregnane X Receptor (PXR) (AID 2283008)
# Chain of Nuclear receptor subfamily 1 group I member 2 (Homo sapiens) (O75469 whole entry, looked up, the tested form may be a part): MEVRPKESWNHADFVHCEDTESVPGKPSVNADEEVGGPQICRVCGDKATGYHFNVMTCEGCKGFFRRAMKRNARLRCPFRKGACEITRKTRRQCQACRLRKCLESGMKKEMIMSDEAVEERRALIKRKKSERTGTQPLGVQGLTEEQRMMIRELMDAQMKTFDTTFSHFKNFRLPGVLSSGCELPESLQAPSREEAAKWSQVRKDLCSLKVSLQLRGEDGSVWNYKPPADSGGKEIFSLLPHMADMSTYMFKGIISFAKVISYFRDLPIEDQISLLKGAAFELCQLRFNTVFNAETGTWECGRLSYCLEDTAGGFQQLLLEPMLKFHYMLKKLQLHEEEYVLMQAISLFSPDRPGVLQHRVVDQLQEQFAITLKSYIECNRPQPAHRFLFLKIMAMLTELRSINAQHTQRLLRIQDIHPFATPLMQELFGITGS
# Procedure, shortened: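 Transactivation by exogenous PXR–GAL4 fusion measured as reporter transcript induction after 24 h compound treatment of transfected human HepG2 cells. Read-out via RT-PCR and capillary electrophoresis of labelled fragments, fitted upward relative to DMSO.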
# [5] = target: human RAR-related Orphan Receptor beta (RORb), RORB (gene 6096) (UniProt Q92753); assay: ATG_RORb_TRANS: Attagene TRANS-FACTORIAL HepG2 Assay for human RAR-related Orphan Receptor beta (RORb) (AID 2283010)
# Chain of human RAR-related Orphan Receptor beta (RORb), RORB (gene 6096) (Q92753 whole entry, looked up, the tested form may be a part): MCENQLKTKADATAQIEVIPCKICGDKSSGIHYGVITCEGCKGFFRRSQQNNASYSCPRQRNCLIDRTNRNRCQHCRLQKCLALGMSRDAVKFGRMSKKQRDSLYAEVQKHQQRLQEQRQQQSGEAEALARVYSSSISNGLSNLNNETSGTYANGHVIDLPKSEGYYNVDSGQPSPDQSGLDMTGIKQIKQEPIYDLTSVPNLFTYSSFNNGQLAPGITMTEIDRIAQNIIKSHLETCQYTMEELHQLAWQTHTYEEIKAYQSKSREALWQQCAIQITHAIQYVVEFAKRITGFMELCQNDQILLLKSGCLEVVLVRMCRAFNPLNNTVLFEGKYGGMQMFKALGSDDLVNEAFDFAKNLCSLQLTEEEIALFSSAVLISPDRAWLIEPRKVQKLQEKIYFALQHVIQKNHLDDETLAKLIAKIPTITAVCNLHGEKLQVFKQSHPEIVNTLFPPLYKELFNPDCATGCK
# Procedure, shortened: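 Read-out is reporter mRNA induction, quantified by RT-PCR with fluorescent capillary electrophoresis, 24 h post-dose in transiently transfected HepG2 expressing exogenous NR-Gal4 chimera. Activity fitted upward versus DMSO.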
# [6] = target: Retinoic acid receptor alpha (Homo sapiens) (UniProt P10276); assay: ATG_RARa_TRANS: Attagene TRANS-FACTORIAL HepG2 Assay for human Retinoic Acid Receptor alpha (RARa) (AID 2283005)
# Chain of Retinoic acid receptor alpha (Homo sapiens) (P10276 whole entry, looked up, the tested form may be a part): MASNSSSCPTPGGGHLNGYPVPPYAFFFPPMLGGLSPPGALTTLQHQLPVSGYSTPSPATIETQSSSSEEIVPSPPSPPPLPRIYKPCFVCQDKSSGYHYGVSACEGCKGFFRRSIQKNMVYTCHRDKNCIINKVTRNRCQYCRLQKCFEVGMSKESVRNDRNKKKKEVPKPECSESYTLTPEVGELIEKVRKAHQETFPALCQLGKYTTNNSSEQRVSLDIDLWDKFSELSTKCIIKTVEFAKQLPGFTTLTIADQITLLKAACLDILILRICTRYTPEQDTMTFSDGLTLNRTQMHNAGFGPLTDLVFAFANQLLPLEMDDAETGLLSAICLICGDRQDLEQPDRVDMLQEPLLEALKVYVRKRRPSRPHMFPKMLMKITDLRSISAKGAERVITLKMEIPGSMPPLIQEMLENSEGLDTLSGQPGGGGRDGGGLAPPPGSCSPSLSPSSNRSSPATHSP
# Procedure, shortened: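 HepG2 transiently transfected with multiplex GAL4-UAS reporter units including a human RARa–GAL4 chimera; 24 h compound exposure. Reporter mRNA quantified by RT-PCR, 6-FAM labeling and capillary electrophoresis; gain of signal versus DMSO.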
# [7] = target: human Retinoic Acid Receptor gamma (RARg), RARG (gene 5916) (UniProt P13631); assay: ATG_RARg_TRANS: Attagene TRANS-FACTORIAL HepG2 Assay for human Retinoic Acid Receptor gamma (RARg) (AID 2283009)
# Chain of human Retinoic Acid Receptor gamma (RARg), RARG (gene 5916) (P13631 whole entry, looked up, the tested form may be a part): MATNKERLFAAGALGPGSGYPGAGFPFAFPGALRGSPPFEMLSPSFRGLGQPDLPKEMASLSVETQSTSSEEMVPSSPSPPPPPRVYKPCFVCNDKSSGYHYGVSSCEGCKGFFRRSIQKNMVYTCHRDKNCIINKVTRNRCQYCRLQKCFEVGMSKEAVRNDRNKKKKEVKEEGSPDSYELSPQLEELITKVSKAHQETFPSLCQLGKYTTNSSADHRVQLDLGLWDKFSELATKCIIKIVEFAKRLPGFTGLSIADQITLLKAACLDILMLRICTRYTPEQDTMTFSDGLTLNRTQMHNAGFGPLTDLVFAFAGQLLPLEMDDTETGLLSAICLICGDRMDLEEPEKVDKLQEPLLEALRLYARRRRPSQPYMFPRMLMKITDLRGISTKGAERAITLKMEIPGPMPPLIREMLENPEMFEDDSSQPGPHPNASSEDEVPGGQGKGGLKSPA
# Procedure, shortened: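 Transactivation of exogenous RARg-Gal4 fusion measured as reporter transcript induction after 24 h in transfected HepG2 cells. RNA reverse-transcribed, amplified, fluorescently labeled and resolved by capillary electrophoresis; increase relative to DMSO.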
# [8] = target: human Retinoic Acid Receptor beta (RARb), RARB (gene 5915) (UniProt P10826); assay: ATG_RARb_TRANS: Attagene TRANS-FACTORIAL HepG2 Assay for human Retinoic Acid Receptor beta (AID 2283004)
# Chain of human Retinoic Acid Receptor beta (RARb), RARB (gene 5915) (P10826 whole entry, looked up, the tested form may be a part): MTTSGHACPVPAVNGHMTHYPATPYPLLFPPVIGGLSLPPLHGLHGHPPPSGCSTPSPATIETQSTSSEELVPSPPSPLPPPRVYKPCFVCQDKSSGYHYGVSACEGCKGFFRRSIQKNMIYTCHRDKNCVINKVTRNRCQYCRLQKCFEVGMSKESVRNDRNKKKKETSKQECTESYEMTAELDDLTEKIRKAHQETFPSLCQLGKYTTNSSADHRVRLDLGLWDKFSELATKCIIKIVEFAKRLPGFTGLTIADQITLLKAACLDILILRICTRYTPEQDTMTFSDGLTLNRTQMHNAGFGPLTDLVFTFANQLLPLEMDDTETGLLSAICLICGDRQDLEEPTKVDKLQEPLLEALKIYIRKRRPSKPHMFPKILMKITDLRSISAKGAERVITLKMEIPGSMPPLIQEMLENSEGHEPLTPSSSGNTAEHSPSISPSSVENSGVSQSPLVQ
# Procedure, shortened: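 Fluorescent capillary-electrophoresis detection of GAL4-UAS reporter mRNA defines the endpoint, with induction over DMSO-treated wells scored as activity. Transiently transfected human hepatoma HepG2 cells expressing exogenous NR–Gal4 proteins are exposed to test chemicals for 24 h.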
compound,measurement,setting,value
COCCOC(=O)c1ccccc1C(=O)OCCOC,outcome,[1],inactive
same,outcome,[2],inactive
same,outcome,[3],inactive
same,outcome,[4],inactive
same,outcome,[5],inactive
CCCCCCC(=O)c1ccccc1,outcome,[1],inactive
same,outcome,[2],inactive
same,AC50,[3],42.8 µM (active)
same,AC50,[4],59.2 µM (active)
C/C=C(\C)C(=O)OCCc1ccccc1,outcome,[1],inactive
same,outcome,[2],inactive
same,outcome,[6],inactive
same,outcome,[3],inactive
same,AC50,[4],25.1 µM (active)
Clc1ccc(C(c2ccccc2Cl)C(Cl)Cl)cc1 (stereo unspecified),outcome,[1],inactive
same,outcome,[2],inactive
same,outcome,[3],inactive
same,AC50,[4],1.92 µM (active)
COC(=O)C=C(C)CCC=C(C)C,outcome,[1],inactive
same,outcome,[2],inactive
same,AC50,[3],44.5 µM (active)
same,AC50,[4],4.9 µM (active)
N#Cc1ccc(CC(=O)c2cccc(C(F)(F)F)c2)cc1,outcome,[1],inactive
same,outcome,[2],inactive
same,AC50,[3],31.4 µM (active)
same,AC50,[4],5.99 µM (active)
same,outcome,[7],inactive
Cc1[nH]c(=O)c(C#N)cc1-c1ccncc1,outcome,[1],inactive
same,outcome,[2],inactive
same,outcome,[3],inactive
same,outcome,[4],inactive
CCCC(=O)OC(C)(C)Cc1ccccc1,outcome,[1],inactive
same,outcome,[2],inactive
same,outcome,[3],inactive
same,outcome,[4],inactive
CCCCCCCCSCCO,outcome,[1],inactive
same,outcome,[2],inactive
same,AC50,[3],33.8 µM (active)
same,outcome,[4],inactive
CCCCCCCCCCCCN1CCCCCC1=O,outcome,[1],inactive
same,outcome,[2],inactive
same,outcome,[3],inactive
same,AC50,[4],1.93 µM (active)
same,outcome,[7],inactive
CCCCCCCCCCCCS(=O)(=O)Cl,outcome,[1],inactive
same,outcome,[2],inactive
same,outcome,[6],inactive
same,AC50,[3],25 µM (active)
same,outcome,[7],inactive
same,outcome,[5],inactive
O=c1c(O)c(-c2ccc(O)cc2)oc2cc(O)cc(O)c12,outcome,[1],inactive
same,outcome,[2],inactive
same,AC50,[3],9.39 µM (active)
same,outcome,[4],inactive
same,outcome,[5],inactive
Cc1cc(C)nc(NS(=O)(=O)c2ccc(N)cc2)n1,outcome,[1],inactive
same,outcome,[2],inactive
same,outcome,[3],inactive
same,outcome,[4],inactive
same,outcome,[5],inactive
CCO/C=C1\N=C(c2ccccc2)OC1=O,outcome,[1],inactive
same,outcome,[2],inactive
same,outcome,[3],inactive
same,outcome,[4],inactive
C=Cc1ccncc1,outcome,[1],inactive
same,AC50,[2],25.6 µM (active)
same,outcome,[6],inactive
same,AC50,[3],77.4 µM (active)
same,outcome,[4],inactive
same,outcome,[5],inactive
Cc1ncc[nH]1,outcome,[1],inactive
same,outcome,[2],inactive
same,outcome,[3],inactive
same,outcome,[4],inactive
O=C1OC(=O)c2c(Cl)c(Cl)c(Cl)c(Cl)c21,outcome,[1],inactive
same,outcome,[2],inactive
same,outcome,[8],inactive
same,outcome,[5],inactive
CC(C)CCCCCCCCCCCCCCC(=O)O,outcome,[1],inactive
same,outcome,[2],inactive
same,outcome,[6],inactive
same,outcome,[4],inactive
same,outcome,[5],inactive
CC/C=C\CC/C=C/CO,outcome,[1],inactive
same,outcome,[2],inactive
same,AC50,[3],52.9 µM (active)
same,outcome,[4],inactive
OCc1ccc(Cl)cc1Cl,outcome,[1],inactive
same,outcome,[2],inactive
same,outcome,[6],inactive
same,outcome,[4],inactive
